PubChem BioAssay
Activity calls are given as the source filed them.

Experiments:
[1] = E. coli DRC41 culture turbidity changes, primary screen, E. coli filamentation inducer project, strain DRC41, OD650, 48 h (AID 1152);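 also: E. coli MC1000 strain DRC41 lacking acrAB efflux pump and sulA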; conditions: E. coli DRC41 (acrAB sulA), higher = more signal, called active from +8 up or from −8 down
[2] = small-molecule binders of probe aLefty1, primary screen, biochemical, small-molecule microarray, 635/667 nm fluorescence (AID 1153); conditions: higher = more signal;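 also: score merges spot fluorescence with signal-to-noise ratio from the scanned slide images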
[3] = PSAC antagonists in infected red cells, primary screen, cell-based, P. falciparum Indochina, OD700, 1 h (AID 1154); conditions: P. falciparum Indochina infected RBC osmotic lysis, higher = more signal, called active from +8 up or from −8 down
[4] = PSAC antagonists in infected red cells, primary screen, cell-based, P. falciparum Indochina, OD700, 2 h (AID 1155);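 also: lysis reports solute entry through the parasite surface anion channel PSAC; channel blockers reduce lysis of infected cells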; conditions: P. falciparum Indochina infected erythrocytes, osmotic lysis OD700; higher = more signal, called active from +8 up or from −8 down
[5] = osmotic lysis modulators in infected erythrocytes, primary screen, PSAC antagonist project, cell-based, P. falciparum Indochina, OD700, 3 h (AID 1156); conditions: higher = more signal, called active from +8 up or from −8 down
[6] = PSAC antagonists in infected red cells, primary screen, cell-based, P. falciparum Indochina, OD700, 18 h (AID 1157); conditions: P. falciparum Indochina infected erythrocytes, osmotic lysis OD700, 18 h; higher = more signal, called active from +8 up or from −8 down
[7] = modulators of S6 phosphorylation in cells, primary screen, cell-based, A549, cytoblot, luminescence, serum-stimulated (AID 1158); conditions: A549 phospho-S6 cytoblot, 5 h, higher = more signal;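 also: serum-stimulated A549 lung adenocarcinoma cells; signal is phosphorylated S6 detected by cytoblot immunostaining with HRP secondary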
[8] = target: NADPH oxidase 2 (Homo sapiens) (UniProt P04839); test: NOX2-dependent H2O2 signal modulators, primary screen, NOX inhibitor project, cell-based, HEK293-NOX2, PMA-stimulated, Amplex Red fluorescence (AID 1159); conditions: 45 min, higher = more signal, called active from +8 up or from −8 down; also: test concentration not given here
NADPH oxidase 2 (Homo sapiens), sequence (P04839 whole entry, looked up): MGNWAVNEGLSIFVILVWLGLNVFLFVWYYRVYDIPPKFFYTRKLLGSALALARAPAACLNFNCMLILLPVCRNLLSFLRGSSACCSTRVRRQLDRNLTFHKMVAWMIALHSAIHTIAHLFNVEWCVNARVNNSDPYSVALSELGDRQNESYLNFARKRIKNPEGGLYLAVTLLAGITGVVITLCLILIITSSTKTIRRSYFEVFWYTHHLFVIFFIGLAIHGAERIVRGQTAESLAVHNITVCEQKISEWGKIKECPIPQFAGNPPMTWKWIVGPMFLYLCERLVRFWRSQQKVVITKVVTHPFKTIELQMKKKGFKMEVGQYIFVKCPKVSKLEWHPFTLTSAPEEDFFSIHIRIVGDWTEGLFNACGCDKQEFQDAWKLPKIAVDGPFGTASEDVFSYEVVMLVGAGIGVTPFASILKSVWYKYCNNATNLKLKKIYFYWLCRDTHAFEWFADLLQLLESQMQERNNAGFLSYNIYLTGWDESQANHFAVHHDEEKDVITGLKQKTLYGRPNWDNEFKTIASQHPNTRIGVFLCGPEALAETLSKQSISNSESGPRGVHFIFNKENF

[9] = target: NADPH oxidase 4 (Homo sapiens) (UniProt Q9NPH5); test: NOX4-dependent H2O2 signal modulators, primary screen, NOX inhibitor project, cell-based, HEK293-NOX4, tetracycline-induced, Amplex Red fluorescence (AID 1160); conditions: 45 min, higher = more signal, called active from +8 up or from −8 down
NADPH oxidase 4 (Homo sapiens), sequence (Q9NPH5 whole entry, looked up): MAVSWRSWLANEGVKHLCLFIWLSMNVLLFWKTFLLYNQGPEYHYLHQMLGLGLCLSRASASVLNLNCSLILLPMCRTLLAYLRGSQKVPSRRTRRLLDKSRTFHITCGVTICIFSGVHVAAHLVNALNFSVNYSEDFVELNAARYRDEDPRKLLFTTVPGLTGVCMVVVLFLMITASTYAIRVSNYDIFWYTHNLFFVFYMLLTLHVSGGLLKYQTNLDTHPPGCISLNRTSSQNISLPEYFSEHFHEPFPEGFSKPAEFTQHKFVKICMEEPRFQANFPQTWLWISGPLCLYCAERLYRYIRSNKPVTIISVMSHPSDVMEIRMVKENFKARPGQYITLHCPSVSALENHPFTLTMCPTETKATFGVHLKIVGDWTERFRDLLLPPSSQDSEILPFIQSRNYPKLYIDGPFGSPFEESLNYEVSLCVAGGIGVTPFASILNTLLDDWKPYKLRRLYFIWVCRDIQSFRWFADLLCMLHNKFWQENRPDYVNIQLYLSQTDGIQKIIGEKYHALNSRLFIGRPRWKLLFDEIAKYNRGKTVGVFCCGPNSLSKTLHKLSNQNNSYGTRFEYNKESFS

[10] = target: NADPH oxidase 5 (Homo sapiens) (UniProt Q96PH1); test: NOX5-dependent H2O2 signal modulators, primary screen, NOX inhibitor project, cell-based, HEK293-NOX5, Amplex Red fluorescence (AID 1161); conditions: HEK293-NOX5, ionomycin, 45 min, higher = more signal
NADPH oxidase 5 (Homo sapiens), sequence (Q96PH1 whole entry, looked up): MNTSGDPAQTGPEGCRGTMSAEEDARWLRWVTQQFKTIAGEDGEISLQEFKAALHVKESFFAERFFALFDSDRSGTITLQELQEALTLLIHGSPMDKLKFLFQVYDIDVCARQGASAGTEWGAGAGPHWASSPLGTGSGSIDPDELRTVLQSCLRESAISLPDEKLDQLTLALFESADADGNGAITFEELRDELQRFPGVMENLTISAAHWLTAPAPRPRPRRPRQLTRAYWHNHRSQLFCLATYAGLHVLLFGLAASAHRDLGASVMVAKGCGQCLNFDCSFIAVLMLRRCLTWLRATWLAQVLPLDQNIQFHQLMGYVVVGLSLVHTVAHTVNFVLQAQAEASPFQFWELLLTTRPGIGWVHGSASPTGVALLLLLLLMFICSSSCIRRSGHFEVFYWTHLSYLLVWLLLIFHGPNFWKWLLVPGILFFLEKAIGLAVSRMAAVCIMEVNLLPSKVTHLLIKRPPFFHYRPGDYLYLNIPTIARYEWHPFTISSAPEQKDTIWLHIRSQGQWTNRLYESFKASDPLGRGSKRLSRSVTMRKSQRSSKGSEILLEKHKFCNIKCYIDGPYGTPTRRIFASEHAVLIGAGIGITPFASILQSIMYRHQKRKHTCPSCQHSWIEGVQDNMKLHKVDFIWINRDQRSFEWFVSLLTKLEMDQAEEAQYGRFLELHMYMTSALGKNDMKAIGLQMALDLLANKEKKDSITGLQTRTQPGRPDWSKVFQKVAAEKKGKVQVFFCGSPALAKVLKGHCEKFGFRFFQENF

[11] = A549 cell viability effects, profiling panel, calcein-AM fluorescence, 48 h, basal (AID 1162); conditions: higher = more signal; also: test concentration not given here
[12] = adipocyte viability effects, profiling panel, cell-based, 3T3-L1 adipocytes, calcein-AM fluorescence, 48 h, basal (AID 1163); conditions: 3T3-L1 adipocytes viability, higher = more signal; also: test concentration not given here
[13] = HepG2 cell viability effects, profiling panel, calcein-AM fluorescence, 48 h, basal (AID 1164); conditions: higher = more signal; also: test concentration not given here
[14] = MM1S cell viability effects, profiling panel, calcein-AM fluorescence, 48 h, basal (AID 1165); conditions: higher = more signal;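 also: viability of MM1S multiple myeloma cells under basal unstimulated conditions; test concentration not given here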
[15] = basal RPMI8226 viability, no added stimulus, profiling panel, cell-based, calcein-AM fluorescence, 48 h, PK04 Diversity Set (AID 1166); conditions: RPMI8226 myeloma viability, higher = more signal;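 also: cells grown under basal conditions without added stimulus; test concentration not given here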
[16] = basal HepG2 mitochondrial membrane potential changes, profiling panel, cell-based, JC-1 fluorescence, 24 h, 100 nL compound (AID 1167); conditions: higher = more signal; also: test concentration not given here
[17] = basal 3T3-L1 adipocyte mitochondrial potential changes, profiling panel, cell-based, JC-1 fluorescence, 3T3-L1 adipocytes, 24 h, 100 nL compound (AID 1168); conditions: JC-1 mitochondrial fluorescence, higher = more signal, called active from +8 up or from −8 down; also: test concentration not given here
[18] = basal RPMI8226 mitochondrial membrane potential changes, profiling panel, cell-based, JC-1 fluorescence, 24 h, 100 nL compound (AID 1169); conditions: RPMI8226 myeloma, JC-1 mitochondrial potential fluorescence, higher = more signal; also: test concentration not given here
[19] = basal MM1S mitochondrial membrane potential changes, profiling panel, cell-based, JC-1 fluorescence, 24 h, 100 nL compound (AID 1170); conditions: higher = more signal; also: test concentration not given here
[20] = A549 lung cancer cell viability effects, profiling panel, resazurin fluorescence, 24 h, PK04 Diversity Set (AID 1171); conditions: higher = more signal, called active from +8 up or from −8 down; also: test concentration not given here

With COC(=O)[C@@]1(Cc2ccc(OC)cc2)[C@H]2c3cc(C(=O)N4CCCC4)n(CCSCCO)c3C[C@H]2CN1C(=O)c1ccccc1 the z-score [1] was -1.34 (inactive), the composite z-score [2] was 0.399 and the z-score [3] was 2.07 (inactive). For the same compound, the z-score [4] was 0.142 (inactive), the z-score [5] was -0.0464 (inactive) and the z-score [6] was 0.667 (inactive). For the same compound, the z-score [7] was -0.0335, the z-score [8] was 0.354 (inactive) and the z-score [9] was -1.04 (inactive). For the same compound, the z-score [10] was -0.201, the z-score [11] was -0.35 and the z-score [12] was 0.319. The z-score [13] was -0.814, the z-score [14] was -2.68 and the z-score [15] was -0.804. The z-score [16] was 1.5, the z-score [17] was -1.29 (inactive) and the z-score [18] was -0.689. The z-score [19] was 0.168 and the z-score [20] was 1.57 (inactive).
In the case of COCCOC(=O)N1C(=O)[C@@]2(c3ccccc31)[C@H](C(=O)N1CCCCCCC1)[C@H]1C(=O)O[C@H](c3ccccc3)[C@H](c3ccccc3)N1[C@@H]2c1ccc(OCCO)cc1, the z-score [1] is reported as -0.448 (inactive), the composite z-score [2] is reported as 3.13 and the z-score [3] is reported as 8.64 (active). The z-score [4] was 1.89 (inactive), the z-score [5] was 1.31 (inactive) and the z-score [6] was 0.976 (inactive). The z-score [7] was 0.213, the z-score [8] was -0.0367 (inactive) and the z-score [9] was 0.867 (inactive). The z-score [10] was 1.53, the z-score [11] was -0.134 and the z-score [12] was -0.202. The z-score [13] was -0.265, the z-score [14] was -0.88 and the z-score [15] was -1.07. For the same compound, the z-score [16] was -0.639, the z-score [17] was -1.75 (inactive) and the z-score [18] was -0.714. The z-score [19] was -1.15 and the z-score [20] was 0.526 (inactive).
For O=C1O[C@H](c2ccccc2)[C@H](c2ccccc2)N2[C@H]1[C@@H](C(=O)NC[C@H](O)c1ccccc1)[C@]1(C(=O)Nc3ccc(C#CC4=CCCCC4)cc31)[C@H]2c1ccccc1OCCO, the z-score [1] was -0.161 (inactive), the composite z-score [2] was 0.199 and the z-score [3] was 1.84 (inactive). The z-score [4] was 2.06 (inactive), the z-score [5] was -0.932 (inactive) and the z-score [6] was 2.06 (inactive). For the same compound, the z-score [7] was 0.233, the z-score [8] was 1.42 (inactive) and the z-score [9] was 1.04 (inactive). The z-score [10] was 1.83, the z-score [11] was -2.45 and the z-score [12] was -0.406. For the same compound, the z-score [13] was -3.88, the z-score [14] was -3.28 and the z-score [15] was -4.23. For the same compound, the z-score [16] was -2.22, the z-score [17] was 1.26 (inactive) and the z-score [18] was -1.09. For the same compound, the z-score [19] was -1.79 and the z-score [20] was -3.3 (inactive).
For CCCC=C(CCC)[C@@H](NS(=O)(=O)c1ccc(Cl)cc1)c1ccc(C(=O)OC)cc1, the z-score [1] was -1.01 (inactive), the composite z-score [2] was 0.523 and the z-score [3] was -0.556 (inactive). For the same compound, the z-score [4] was -0.914 (inactive), the z-score [5] was -0.338 (inactive) and the z-score [6] was -1.93 (inactive). For the same compound, the z-score [7] was 0.631, the z-score [8] was 0.0199 (inactive) and the z-score [9] was 0.249 (inactive). The z-score [10] was 1.39, the z-score [11] was -1.18 and the z-score [12] was 0.391. It also gave a z-score [13] of -0.845, a z-score [14] of 0.48 and a z-score [15] of -0.595. The z-score [16] was -1.07, the z-score [17] was -0.542 (inactive) and the z-score [18] was -0.906. For the same compound, the z-score [19] was -0.98 and the z-score [20] was 0.475 (inactive).
